An excerpt weighted towards active compounds, which were near 1.4% of everything screened.
HER2 expr 66K: lowers expression of human Her2 kinase; 0.69% of 65,000 active; P04626; SKBR-3 HER2 protein level, AlphaScreen, 18-24 h; stronger effect = lower value; HER2 level % of control, % at 10 µM;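 active = HER2 level under 5% of the carrier-only control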;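 also: 100% = DMSO carrier and 0% = 500 nM PU-H71 HSP90 inhibitor; lower value means stronger loss of Her2 protein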
E coli RNAP: Escherichia coli RNA polymerase inhibition; AID 559; E. coli RNA polymerase, fluorescence transcription assay; P0A8V2; 0.2% of 62,000 active; inhibition, %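 (tested at 10 µM)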; in the data active = inhibition above about 20%;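 also: 0% = enzyme without compound and 100% = no enzyme blank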
SK-BR-3 tox 24h: SK-BR-3 proliferation inhibitors | SK-BR-3 viability, CellTiter-Glo ATP luminescence, 24 h; stronger effect = lower value | viability, % at 10 µM | 0.47% of 41,000 active;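 active = viability at or below the median of all test compounds minus 3 SD, in both replicates if run twice, cut at about 45% in these data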;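 also: 100% = median untreated cell wells and 0% = median positive control drug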
BAP1 block: blocks human BAP1 ubiquitin-AMC hydrolysis | recombinant BAP1, Ub-AMC hydrolysis fluorescence kinetic; stronger effect = lower value | calls only at 20 µM | 0.48% of 72,000 active | AID 436;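 active = activity remaining at or below 50% of control, provided the compound also passes the data quality filters; inactive = the rest, including low values that fail the filters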;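 also: 100% = DMSO wells rate and 0% = substrate alone blank rate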
TNAP act mid DEA: human TNAP activation, intermediate phosphate acceptor; 64,000 tested, under 10 active; activation factor at 20 µM; P05186; purified TNAP, CDP-star luminescence, 100 mM DEA, 30 min; stronger effect = higher value; scale: 0 levamisole-inhibited, 1 vehicle-only enzyme; AID 813;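 active = activation factor of at least 2 at 20 µM, relative to controls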
* = called active by the depositor; i = inactive; · = no result shown.

SMILES	HER2 expr 66K	E coli RNAP	SK-BR-3 tox 24h	BAP1 block	TNAP act mid DEA
FC(F)(F)c1cc(-c2ccccc2)nc(N2CCCCCC2)n1	71	4	86	i	0.9
COc1ccc(C(=O)C(CN2CCCC2)c2ccccc2)cc1 (configuration not stated)	-6.9*	·	115	i	0.9
COCC(C)n1c(C)cc(C(=O)COC(=O)c2c(C)nn(-c3ccccc3)c2C)c1C (configuration not stated)	96	0	·	i	1
Oc1ccc(-c2[nH]ncc2Oc2ccccc2)c(O)c1O	·	·	·	i	·
O=C(CSc1nnc(-c2cccs2)o1)OCc1ccccc1	90	4	43*	i	1
Cc1ccccc1-c1nc(CN2CCC(C(=O)NCCC3=CCCCC3)CC2)c(C)o1	-16*	4	·	i	1.1
Cc1cc(C)c2cc(CN(CCO)C(=O)Nc3ccc(F)cc3)c(=O)[nH]c2c1	84	2	61	i	0.8
COC(=O)c1ccccc1NC(=O)CN1CCN(C23CC4CC(CC(C4)C2)C3)CC1	109	-1	41*	i	0.9
COc1cc(NCCCC(C)N)c2ncccc2c1 (configuration not stated)	66	4	23*	i	0.9
CCOc1ccc(-c2nnn(CC(=O)c3cc(OC)ccc3OC)n2)cc1	-14*	-5	91	·	1
CC(=O)N1CCc2cc(Br)cc(S(=O)(=O)N3CCN(C(=O)c4ccco4)CC3)c21	112	-7	71	i	1
CC1=C(C)CS(=Nc2cccc([N+](=O)[O-])c2)N(S(=O)(=O)c2ccccc2)C1 (configuration not stated)	·	·	·	i	·
CC(Nc1cc(N2CCN(C)CC2)ccc1[N+](=O)[O-])C12CC3CC(CC(C3)C1)C2 (configuration not stated)	·	·	·	i	·
NC(=O)c1cc2cc(Cl)ccc2oc1=NCc1ccccc1	·	·	·	i	·
CC(=O)Nc1ccc(C(=O)CSc2nnc3scc(-c4ccccc4)n23)cc1	165	5	100	i	0.9
O=C(Nc1cccc(OC(F)(F)F)c1)c1ccc(Br)o1	64	-7	80	i	2.3*
Fc1nc(F)c(F)c(C#Cc2ccccc2)c1F	·	·	·	i	·
COc1ccc(N2CSC3=C(C#N)C(c4ccc(OC)c(OC)c4)CC(=O)N3C2)c(OC)c1 (configuration not stated)	83	6	·	i	1
N=c1n(CCO)c2ccccc2n1CCOc1ccc(Cl)cc1Cl	2.4*	-4	·	i	1
Cc1cc(-c2ccccc2)nc(=O)[nH]1	-18*	10	89	i	0.9
Cc1cc2n(n1)C(c1ccc(O)cc1)Nc1ccccc1-2 (configuration not stated)	81	·	95	i	0.9
CCCn1c(NC(=O)c2ccco2)nc2ccccc21	0.7*	0	·	i	0.9
O=C(NCCN1CCN(Cc2ccccc2Cl)CC1)C(=O)Nc1ccc(Br)cc1	·	·	·	i	·
Nc1nc2n(n1)C(c1cccs1)CC(c1ccc(Br)cc1)N2 (configuration not stated)	-20*	·	134	i	0.9
Cc1nnc(C)n1N1C(=O)c2cccc3cccc(c23)C1=O	108	-6	·	·	0.9
SMILES	HER2 expr 66K	E coli RNAP	SK-BR-3 tox 24h	BAP1 block	TNAP act mid DEA
CCCCC(C(=O)O)C(C)CC(=O)Nc1cccc(C(=O)O)c1 (configuration not stated)	-22*	3	101	i	0.9
CCC(C)Sc1nc2c(cnn2-c2ccc(C)c(C)c2)c(=O)[nH]1 (configuration not stated)	102	3	·	i	0.9
COc1ccccc1-c1c(C)nn2c(N3CCCCCC3)cc(C)nc12	24	0	·	i	1
O=c1oc2ccc([N+](=O)[O-])cc2cc1-c1csc(Nc2ccccc2)n1	·	·	·	i	·
Cc1ccc(C(CC(=O)c2ccco2)SCCO)cc1 (configuration not stated)	-1.4*	8	101	i	0.9
Cc1nc2cc(N=Cc3cc([N+](=O)[O-])ccc3O)ccc2n1Cc1ccccc1	·	·	·	i	·
COCC(C)n1c(C)cc(C(=O)COC(=O)c2c(NC(C)=O)sc(C)c2C)c1C (configuration not stated)	-11*	8	·	i	0.9
CCN(CC)CCC#CC(OC)(c1ccccc1)c1ccccc1	·	·	·	i	·
CC(C)n1c(SCc2ccc(Cl)cc2)nc2c1c(=O)[nH]c(=O)n2C	-55*	5	76	i	0.9
CCc1ccc(NC(=O)N(CCN2CCOCC2)C2CCN(C(C)=O)CC2)cc1	-27*	3	·	i	0.9

Screening results (PubChem)
